# Source: PubChem BioAssay AID1159580 (chemical genetic matrix, 2015)
# About 2,000 (36%) of roughly 5,500 compounds were called active. Inconclusive results (about 18%) are left out. The list shows a part of the results. Unmarked numbers belong to inactive results. Rule as the data show it: active = normalized growth mostly below about 0.91 (no sharp cut-off); inconclusive = no clear call, values can overlap the other calls; inactive = mostly above about 0.92.
# Assay: chemical genetic growth profiling, strain panel (AID 1159580);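 also: tested at 20 µM; growth read once vehicle control cultures reached saturation at 30 °C; 1 = growth at the plate median or of vehicle wells; lower values mean less growth of the strain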
# Conditions: growth OD
smiles,measurement,setting,value
CC1=CC(=O)c2ccccc2C1=O,normalized growth,"S. cerevisiae deletion strains, locus YJR075W, strain HOC1, stronger effect = lower value",0.0628 (active)
same,normalized growth,"S. cerevisiae deletion strains, locus YKL009W, strain mrt4, stronger effect = lower value",0.0847 (active)
same,normalized growth,"S. cerevisiae deletion strains, locus YKL068W, stronger effect = lower value",1.01
same,normalized growth,"S. cerevisiae deletion strains, locus YKL085W, strain MDH1 (second series), stronger effect = lower value",0.494 (active)
same,normalized growth,"S. cerevisiae deletion strains, locus YKL085W, strain MDH1, stronger effect = lower value",0.494 (active)
same,normalized growth,"S. cerevisiae deletion strains, locus YKL160W, strain elf1, stronger effect = lower value",0.822 (active)
same,normalized growth,"S. cerevisiae deletion strains, locus YKL190W, strain CNB1, stronger effect = lower value",0.0475 (active)
same,normalized growth,"S. cerevisiae deletion strains, locus YKR001C, strain vps1, stronger effect = lower value",0.0601 (active)
same,normalized growth,"S. cerevisiae deletion strains, locus YKR026C, strain gcn3, stronger effect = lower value",1.03
same,normalized growth,"S. cerevisiae deletion strains, locus YKR091W, strain srl3, stronger effect = lower value",1.03
same,normalized growth,"S. cerevisiae deletion strains, locus YLL001W, strain dnm1, stronger effect = lower value",0.93
same,normalized growth,"S. cerevisiae deletion strains, locus YLL026W, stronger effect = lower value",0.997
same,normalized growth,"S. cerevisiae deletion strains, locus YLL041C, strain sdh2, stronger effect = lower value",1.04
same,normalized growth,"S. cerevisiae deletion strains, locus YLR027C, strain aat2, stronger effect = lower value",0.862 (active)
same,normalized growth,"S. cerevisiae deletion strains, locus YLR039C, strain RIC1, stronger effect = lower value",0.0839 (active)
same,normalized growth,"S. cerevisiae deletion strains, locus YLR058C, strain SHM2, stronger effect = lower value",0.0596 (active)
same,normalized growth,"S. cerevisiae deletion strains, locus YLR102C, strain apc9, stronger effect = lower value",0.0585 (active)
same,normalized growth,"S. cerevisiae deletion strains, locus YLR113W, strain HOG1, stronger effect = lower value",0.294 (active)
same,normalized growth,"S. cerevisiae deletion strains, locus YLR221C, strain rsa3, stronger effect = lower value",0.819 (active)
same,normalized growth,"S. cerevisiae deletion strains, locus YLR258W, strain gsy2, stronger effect = lower value",0.933
same,normalized growth,"S. cerevisiae deletion strains, locus YLR262C, strain YPT6 (second series), stronger effect = lower value",0.916
same,normalized growth,"S. cerevisiae deletion strains, locus YLR262C, strain YPT6, stronger effect = lower value",0.155 (active)
same,normalized growth,"S. cerevisiae deletion strains, locus YLR268W, strain sec22, stronger effect = lower value",0.0659 (active)
same,normalized growth,"S. cerevisiae deletion strains, locus YLR320W, strain mms22, stronger effect = lower value",0.881
same,normalized growth,"S. cerevisiae deletion strains, locus YLR330W, strain CHS5, stronger effect = lower value",0.0494 (active)
same,normalized growth,"S. cerevisiae deletion strains, locus YLR342W, strain FKS1 (second series), stronger effect = lower value",0.0779 (active)
same,normalized growth,"S. cerevisiae deletion strains, locus YLR342W, strain FKS1, stronger effect = lower value",1.01
same,normalized growth,"S. cerevisiae deletion strains, locus YLR357W, strain rsc2, stronger effect = lower value",1.04
same,normalized growth,"S. cerevisiae deletion strains, locus YLR370C, strain arc18, stronger effect = lower value",0.958
same,normalized growth,"S. cerevisiae deletion strains, locus YLR371W, strain rom2, stronger effect = lower value",0.0598 (active)
same,normalized growth,"S. cerevisiae deletion strains, locus YLR384C, strain iki3, stronger effect = lower value",1.04
same,normalized growth,"S. cerevisiae deletion strains, locus YLR418C, strain cdc73, stronger effect = lower value",0.0923 (active)
same,normalized growth,"S. cerevisiae deletion strains, locus YML016C, strain PPZ1, stronger effect = lower value",0.0501 (active)
same,normalized growth,"S. cerevisiae deletion strains, locus YML032C, strain rad52, stronger effect = lower value",0.112 (active)
same,normalized growth,"S. cerevisiae deletion strains, locus YML120C, strain ndi1, stronger effect = lower value",0.968
same,normalized growth,"S. cerevisiae deletion strains, locus YML124C, strain tub3, stronger effect = lower value",0.0587 (active)
same,normalized growth,"S. cerevisiae deletion strains, locus YMR058W, strain fet3, stronger effect = lower value",0.832 (active)
same,normalized growth,"S. cerevisiae deletion strains, locus YMR078C, strain ctf18, stronger effect = lower value",0.0795 (active)
same,normalized growth,"S. cerevisiae deletion strains, locus YMR125W, strain sto1, stronger effect = lower value",1.04
same,normalized growth,"S. cerevisiae deletion strains, locus YMR129W, stronger effect = lower value",1.01
same,normalized growth,"S. cerevisiae deletion strains, locus YMR205C, strain PFK2, stronger effect = lower value",0.799 (active)
same,normalized growth,"S. cerevisiae deletion strains, locus YMR223W, strain ubp8, stronger effect = lower value",0.0622 (active)
same,normalized growth,"S. cerevisiae deletion strains, locus YMR231W, strain pep5, stronger effect = lower value",1.02
same,normalized growth,"S. cerevisiae deletion strains, locus YMR263W, strain SAP30, stronger effect = lower value",0.0592 (active)
same,normalized growth,"S. cerevisiae deletion strains, locus YMR307W, strain GAS1, stronger effect = lower value",0.118 (active)
same,normalized growth,"S. cerevisiae deletion strains, locus YNL067W, strain RPL9B, stronger effect = lower value",0.0512 (active)
same,normalized growth,"S. cerevisiae deletion strains, locus YNL071W, strain lat1, stronger effect = lower value",0.543 (active)
same,normalized growth,"S. cerevisiae deletion strains, locus YNL128W, strain TEP1, stronger effect = lower value",0.0609 (active)
same,normalized growth,"S. cerevisiae deletion strains, locus YNL153C, strain GIM3, stronger effect = lower value",0.0481 (active)
same,normalized growth,"S. cerevisiae deletion strains, locus YNL183C, strain NPR1, stronger effect = lower value",0.393 (active)
same,normalized growth,"S. cerevisiae deletion strains, locus YNL209W, strain ssb2, stronger effect = lower value",0.983
same,normalized growth,"S. cerevisiae deletion strains, locus YNL233W, strain BNI4, stronger effect = lower value",0.0537 (active)
same,normalized growth,"S. cerevisiae deletion strains, locus YNL248C, strain rpa49, stronger effect = lower value",0.883 (active)
same,normalized growth,"S. cerevisiae deletion strains, locus YNL250W, strain rad50, stronger effect = lower value",0.513 (active)
same,normalized growth,"S. cerevisiae deletion strains, locus YNL271C, strain bni1, stronger effect = lower value",0.705 (active)
same,normalized growth,"S. cerevisiae deletion strains, locus YNL298W, strain CLA4, stronger effect = lower value",0.363 (active)
same,normalized growth,"S. cerevisiae deletion strains, locus YNL307C, strain MCK1, stronger effect = lower value",0.0683 (active)
same,normalized growth,"S. cerevisiae deletion strains, locus YNL322C, strain KRE1 (second series), stronger effect = lower value",0.999
same,normalized growth,"S. cerevisiae deletion strains, locus YNL322C, strain KRE1, stronger effect = lower value",0.047 (active)
same,normalized growth,"S. cerevisiae deletion strains, locus YNR049C, strain mso1, stronger effect = lower value",1.02
same,normalized growth,"S. cerevisiae deletion strains, locus YNR052C, strain pop2, stronger effect = lower value",0.12 (active)
same,normalized growth,"S. cerevisiae deletion strains, locus YOL006C, strain TOP1, stronger effect = lower value",0.0979 (active)
same,normalized growth,"S. cerevisiae deletion strains, locus YOL147C, strain pex11, stronger effect = lower value",0.0692 (active)
same,normalized growth,"S. cerevisiae deletion strains, locus YOR001W, strain rrp6, stronger effect = lower value",0.923
same,normalized growth,"S. cerevisiae deletion strains, locus YOR061W, strain CKA2, stronger effect = lower value",0.05 (active)
same,normalized growth,"S. cerevisiae deletion strains, locus YOR069W, strain VPS5, stronger effect = lower value",0.0532 (active)
same,normalized growth,"S. cerevisiae deletion strains, locus YOR070C, strain gyp1, stronger effect = lower value",0.959
same,normalized growth,"S. cerevisiae deletion strains, locus YOR080W, strain dia2, stronger effect = lower value",1.03
same,normalized growth,"S. cerevisiae deletion strains, locus YOR083W, strain WHI5, stronger effect = lower value",0.882 (active)
same,normalized growth,"S. cerevisiae deletion strains, locus YOR106W, strain vam3, stronger effect = lower value",0.818 (active)
same,normalized growth,"S. cerevisiae deletion strains, locus YOR136W, strain idh2, stronger effect = lower value",0.0688 (active)
same,normalized growth,"S. cerevisiae deletion strains, locus YOR144C, strain elg1, stronger effect = lower value",0.063 (active)
same,normalized growth,"S. cerevisiae deletion strains, locus YOR184W, strain ser1, stronger effect = lower value",0.0695 (active)
same,normalized growth,"S. cerevisiae deletion strains, locus YOR231W, strain MKK1, stronger effect = lower value",0.277 (active)
same,normalized growth,"S. cerevisiae deletion strains, locus YOR265W, strain rbl2, stronger effect = lower value",0.983
same,normalized growth,"S. cerevisiae deletion strains, locus YOR270C, strain vph1, stronger effect = lower value",0.776 (active)
same,normalized growth,"S. cerevisiae deletion strains, locus YOR290C, strain snf2, stronger effect = lower value",1.02
same,normalized growth,"S. cerevisiae deletion strains, locus YOR316C, strain cot1, stronger effect = lower value",0.0564 (active)
same,normalized growth,"S. cerevisiae deletion strains, locus YPL051W, strain arl3, stronger effect = lower value",0.892 (active)
same,normalized growth,"S. cerevisiae deletion strains, locus YPL055C, strain LGE1, stronger effect = lower value",0.0708 (active)
same,normalized growth,"S. cerevisiae deletion strains, locus YPL078C, strain atp4, stronger effect = lower value",0.941
same,normalized growth,"S. cerevisiae deletion strains, locus YPL106C, strain sse1, stronger effect = lower value",0.904
same,normalized growth,"S. cerevisiae deletion strains, locus YPL240C, strain hsp82, stronger effect = lower value",1
same,normalized growth,"S. cerevisiae deletion strains, locus YPL241C, strain CIN2, stronger effect = lower value",0.0549 (active)
same,normalized growth,"S. cerevisiae deletion strains, locus YPL256C, strain CLN2, stronger effect = lower value",0.356 (active)
same,normalized growth,"S. cerevisiae deletion strains, locus YPR119W, strain clb2, stronger effect = lower value",0.063 (active)
same,normalized growth,"S. cerevisiae deletion strains, locus YPR141C, strain kar3, stronger effect = lower value",0.859 (active)
same,normalized growth,"S. cerevisiae deletion strains, locus YPR163C, strain tif3, stronger effect = lower value",0.0724 (active)
same,normalized growth,"S. cerevisiae deletion strains, locus YPR167C, strain met16, stronger effect = lower value",0.0586 (active)
same,normalized growth,"S. cerevisiae deletion strains, strain wtn01, stronger effect = lower value",0.0598 (active)
same,normalized growth,"S. cerevisiae strains, strain wild type, stronger effect = lower value",0.0461 (active)
